SMILES strings stand for the structures. “And” between values parts separate entries of the source, which are not always exact repeats. Equal entries are not always repeated. The source made the active and inactive calls. Entries that show only a call come without a potency. Unless noted, the call rests on the fitted dose curve.

Estrogen receptor (Homo sapiens), sequence (P03372 whole entry, looked up): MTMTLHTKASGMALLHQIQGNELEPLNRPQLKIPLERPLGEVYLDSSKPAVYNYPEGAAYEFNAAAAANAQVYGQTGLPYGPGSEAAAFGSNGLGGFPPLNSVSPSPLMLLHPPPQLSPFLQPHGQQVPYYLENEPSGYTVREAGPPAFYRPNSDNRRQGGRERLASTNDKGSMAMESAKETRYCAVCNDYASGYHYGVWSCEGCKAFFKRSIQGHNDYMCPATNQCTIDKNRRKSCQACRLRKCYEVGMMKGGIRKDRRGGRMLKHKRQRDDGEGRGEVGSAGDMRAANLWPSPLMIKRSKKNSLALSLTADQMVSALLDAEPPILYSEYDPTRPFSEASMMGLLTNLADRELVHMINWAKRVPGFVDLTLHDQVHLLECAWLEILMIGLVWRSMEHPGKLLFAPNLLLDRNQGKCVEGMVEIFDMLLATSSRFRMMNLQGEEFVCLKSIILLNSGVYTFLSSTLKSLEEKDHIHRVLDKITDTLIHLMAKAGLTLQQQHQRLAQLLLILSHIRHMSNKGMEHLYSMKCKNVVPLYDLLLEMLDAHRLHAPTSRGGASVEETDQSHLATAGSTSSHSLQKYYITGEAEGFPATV

Test system in the first assay: not listed separately
The assay is described as follows: qHTS assay to identify small molecule antagonists of the thyroid receptor (TR) signaling pathway (AID 743065; active means well fitted inhibition curve with a large enough effect in the repeat runs; inconclusive means weak or mixed curves; inactive means no such curve, though single readings can be large or run the other way; further: nearly all actives have a fitted effect of over 55% in size; further: potency means the concentration at half of the fitted maximal effect). Conditions: GH3.TRE-Luc, T3-stimulated luciferase inhibition, 23.5 h; series mostly up to 70.3 µM. In a few lines:
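Antagonism measured as loss of luciferase signal in GH3 cells stably carrying a TRE-luciferase reporter, co-treated with compound and T3 (1 nM final) for 23.5 h at 37 C. Viability was read in the same well by CellTiter-Fluor.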
For orientation: qHTS replaces the single test concentration by a dilution series.
Consider `Cc1cc(C(F)(C(F)(F)F)C(F)(F)F)ccc1NC(=O)c1cccc(I)c1C(=O)NC(C)(C)CS(C)(=O)=O`, for which the Potency is 21.8 µM (active).
Same read-out and setting: under `CCOc1cc(C(C)(C)C)ccc1C1COC(c2c(F)cccc2F)=N1` (stereo unspecified) stands 16.6 µM (active); under `Nc1ccccc1C(=O)Oc1ccc2ccccc2c1`, “inactive”; under `C[C@]12CC[C@@H]3c4ccc(OC(=O)N(CCCl)CCCl)cc4CC[C@H]3[C@@H]1CC[C@@H]2O`, “inactive”.
Regarding `BrCBr`, the Potency entry is “inactive”.
On to `O=C(O)COc1nc(Cl)c(Cl)cc1Cl`, for which the Potency result is “inactive”.
Turning to `CC(C)CCCCCCCOP(=O)(Oc1ccccc1)Oc1ccccc1`, the Potency was 30.8 µM (active).
As to `O=C(CBr)c1ccc(O)cc1`, the Potency entry was “inactive”.
On to `Oc1c(Cl)c(Cl)cc(Cl)c1Cl`, for which the Potency is 23.7 µM (active).
Turning to `[CH3][Hg][Cl]`, the Potency is 1.22 µM (active).
Consider `ClC1=C(Cl)[C@]2(Cl)[C@H]3[C@H]([C@H]4C=C[C@H]3C4)[C@@]1(Cl)C2(Cl)Cl`, for which the Potency is 68.6 µM (active).
The same measure, in the same setting: under `CCCCCCCCCBr` stands “inactive”; under `Cc1ccc(OP(=O)(Oc2ccccc2)Oc2ccccc2)cc1`, “inactive”; under `S=C=Nc1cccc2ccccc12`, “inactive”.
For `Clc1ccc(C(c2ccccc2Cl)C(Cl)(Cl)Cl)cc1` (stereo unspecified), the Potency is 27.5 µM (active) and 40.2 µM (active).
Turning to `Cc1c(Cl)c(=O)oc2cc(OP(=O)(OCCCl)OCCCl)ccc12`, the Potency entry was “inactive”.
Take `[Cd+2].[Cl-].[Cl-]`: the Potency was 27.5 µM (active) and 38.6 µM (active).
`CCOC(=O)OC1=C(c2cc(C)ccc2C)C(=O)NC12CCC(OC)CC2` (stereo unspecified): the Potency was 54.4 µM (active).
Turning to `FC(F)(F)c1cccc(C2=CCN(CCc3ccc4ccccc4c3)CC2)c1`, the Potency result was “inactive”.
As to `Nc1ccc(Sc2ccc(N)cc2)cc1`, the Potency entry is “inactive”.
For `c1ccc(OCC2CO2)cc1` (stereo unspecified), the Potency entry was “inactive”.
Still for that read-out and setting: the figure for `CCC(C)(C)C(=O)OC1=C(c2ccc(Cl)cc2Cl)C(=O)OC12CCCCC2` is 54.5 µM (active).
With `CN(C)C1CSSSC1`, the Potency result is “inactive”.
Still for that read-out and setting: under `COP(=S)(OC)Oc1cc(Cl)c(Br)cc1Cl` stands 61.1 µM (active); under `C1CCC2CCCCC2C1` (stereo unspecified), “inactive”.
In the case of `O=c1oc2ccccc2c(O)c1Cc1c(O)c2ccccc2oc1=O`, the Potency is 11.4 µM (active).
For the compound `Fc1cccc(Cl)c1CCl`, the Potency result is “inactive”.
`COP(=O)(OC)SCn1c(=O)oc2cc(Cl)cnc21`: the Potency entry was “inactive”.

Another assay deals with thyroid hormone receptor (rat, GH3 cells). The assay is described as follows: qHTS assay to identify small molecule agonists of the thyroid receptor (TR) signaling pathway (AID 743066). Conditions: GH3.TRE-Luc cells, TR agonist luciferase, 24 h; series mostly up to 83.9 µM.
Turning to `Cc1cc(C(F)(C(F)(F)F)C(F)(F)F)ccc1NC(=O)c1cccc(I)c1C(=O)NC(C)(C)CS(C)(=O)=O`, the result was inactive.
With `C[C@]12CC[C@@H]3c4ccc(OC(=O)N(CCCl)CCCl)cc4CC[C@H]3[C@@H]1CC[C@@H]2O`, the compound was called inactive.
With `O=[N+]([O-])c1c2ccccc2cc2ccccc12`, the outcome was inactive.
Take `CC(=O)Nc1ccc2c(c1)Cc1ccccc1-2`: the result was inactive.
Consider `BrCBr`, for which the compound was called inactive.
With `O=C(O)COc1nc(Cl)c(Cl)cc1Cl`, the compound was called inactive.
As for `O=C(CBr)c1ccc(O)cc1`, the outcome was inactive.
Consider `Oc1c(Cl)c(Cl)cc(Cl)c1Cl`, for which the call was inactive.
Turning to `ClC1=C(Cl)[C@]2(Cl)[C@H]3[C@H]([C@H]4C=C[C@H]3C4)[C@@]1(Cl)C2(Cl)Cl`, the outcome was inactive.
Still for that read-out and setting: the entry for `CCCCCCCCCBr` is “inactive”; for `Cc1ccc(OP(=O)(Oc2ccccc2)Oc2ccccc2)cc1` it is “inactive”; for `S=C=Nc1cccc2ccccc12` it is “inactive”.
The same measure, in the same setting: under `Nc1ccccc1C(=O)OC/C=C/c1ccccc1` stands “inactive”; under `c1ccc(Nc2ccc3ccccc3c2)cc1`, “inactive”; under `Clc1ccc(C(c2ccccc2Cl)C(Cl)(Cl)Cl)cc1` (stereo unspecified), “inactive”.
In the case of `Cc1c(Cl)c(=O)oc2cc(OP(=O)(OCCCl)OCCCl)ccc12`, the compound was classed as inactive.
The same measure, in the same setting: the entry for `[Cd+2].[Cl-].[Cl-]` is “inactive”; for `CCOC(=O)OC1=C(c2cc(C)ccc2C)C(=O)NC12CCC(OC)CC2` (stereo unspecified) it is “inactive”; for `FC(F)(F)c1cccc(C2=CCN(CCc3ccc4ccccc4c3)CC2)c1` it is “inactive”.
As to `Nc1ccc(Sc2ccc(N)cc2)cc1`, the call was inactive.
For `c1ccc(OCC2CO2)cc1` (stereo unspecified), the outcome was inactive.
For the compound `CCC(C)(C)C(=O)OC1=C(c2ccc(Cl)cc2Cl)C(=O)OC12CCCCC2`, the compound was classed as inactive.
For `CN(C)C1CSSSC1`, the outcome was inactive.
As for `COP(=S)(OC)Oc1cc(Cl)c(Br)cc1Cl`, the outcome was inactive.
Take `O=C(CCCN1CCC2(CC1)C(=O)NCN2c1ccccc1)c1ccc(F)cc1`: the compound was classed as inactive.
`C1CCC2CCCCC2C1` (stereo unspecified): the outcome was inactive.
With `O=c1oc2ccccc2c(O)c1Cc1c(O)c2ccccc2oc1=O`, the compound was classed as inactive.
On to `Fc1cccc(Cl)c1CCl`, for which the call was inactive.
Still for that read-out and setting: the entry for `COP(=O)(OC)SCn1c(=O)oc2cc(Cl)cnc21` is “inactive”.

The target in another assay is Estrogen receptor (Homo sapiens) (UniProt P03372). Briefly: qHTS assay to identify small molecule antagonists of the estrogen receptor alpha (ER-alpha) signaling pathway (AID 743069; active means well fitted curve in the direction sought with a large enough effect in the signal ratio in the repeat runs, not every such curve was filed as active; inconclusive means weak or mixed curves, or effect the other way; inactive means no such curve, though single readings can be large or run the other way; the % refers to the signal ratio; further: potency means the concentration at half of the fitted maximal effect). As to conditions: HEK293 ER-alpha-UAS-bla, beta-lactamase ratio, antagonist mode; series mostly up to 69.4 µM. In a few lines:
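Fluorescence intensity from a beta-lactamase FRET substrate served as the read-out. Cells: HEK293 with stably integrated ER-alpha-UAS-bla reporter. Agonist 17beta-estradiol was co-added with compounds; incubation 18 hr at 37C, substrate 2 hr at room temperature.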
As to `Nc1ccc(Cc2ccc(N)c(Cl)c2)cc1Cl`, the Potency was 4.22 µM [inconclusive] (active).
On to `CC(=O)Nc1ccc2c(c1)Cc1ccccc1-2`, for which the Potency entry is “inactive”.
Regarding `BrCBr`, the Potency result was “inactive”.
For the compound `O=C(O)COc1nc(Cl)c(Cl)cc1Cl`, the Potency result is “inactive”.
`CC(C)CCCCCCCOP(=O)(Oc1ccccc1)Oc1ccccc1`: the Potency result was “inactive”.
The same measure, in the same setting: the figure for `Oc1c(Cl)c(Cl)cc(Cl)c1Cl` is 15.1 µM [inconclusive] (active); for `ClC1=C(Cl)[C@]2(Cl)[C@H]3[C@H]([C@H]4C=C[C@H]3C4)[C@@]1(Cl)C2(Cl)Cl` it is “inactive”.
On to `CCCCCCCCCBr`, for which the Potency result is “inactive”.
On the same count and under the same terms, under `Cc1ccc(OP(=O)(Oc2ccccc2)Oc2ccccc2)cc1` stands “inactive”; under `c1ccc(Nc2ccc3ccccc3c2)cc1`, “inactive”.
Still for that read-out and setting: the entry for `Clc1ccc(C(c2ccccc2Cl)C(Cl)(Cl)Cl)cc1` (stereo unspecified) is “inactive”; for `Cc1c(Cl)c(=O)oc2cc(OP(=O)(OCCCl)OCCCl)ccc12` it is “inactive”; for `CCOC(=O)OC1=C(c2cc(C)ccc2C)C(=O)NC12CCC(OC)CC2` (stereo unspecified) it is “inactive”.
As to `Nc1ccc(Sc2ccc(N)cc2)cc1`, the Potency result was “inactive”.
Take `CC(C)N1C(=O)N(c2ccccc2)CSC1=NC(C)(C)C`: the Potency is 49 µM [inconclusive] (active).
For `CN(C)C1CSSSC1`, the Potency entry is “inactive”.
Turning to `O=C(CCCN1CCC2(CC1)C(=O)NCN2c1ccccc1)c1ccc(F)cc1`, the Potency is 8.49 µM [inconclusive] (active).
With `C1CCC2CCCCC2C1` (stereo unspecified), the Potency entry is “inactive”.
For the compound `COP(=O)(OC)SCn1c(=O)oc2cc(Cl)cnc21`, the Potency entry was “inactive”.
